Screening data from PubChem.
Shown are actives, neighbours in structure and some others; about 8% of the full set was active somewhere.
HCV inhibitor = HCV inhibition. Huh7.5.1 HCVcc-Cre infection, luciferase reporter, 44 h. Potency, µM (series often up to 41.8 µM), for the others: at the top dose activity change, negative = inhibition, actives largely listed as inhibitors. 340,000 compounds, 3.4% hits. AID 651820; active means well fitted inhibition curve with a large enough effect; inconclusive means small, poorly fitted or top-dose-only effect, or another doubt; inactive means no such curve, though single readings can be large or run the other way; further: potency means the concentration at half of the fitted maximal effect; on the % scale 0 is the no-effect control and ±100 the full control effect
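Seed cells (1,000/well) for 4 h; treat with compound and infect with HCVcc-Cre, moi about 0.5. Incubate 44 h, then detect luciferase activity.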
MARV entry inh = Marburg virus entry inhibition; Marburg virus pseudotyped entry inhibition, cell reporter; Potency, µM (doses to about 37.8 µM), without a hit: at the top dose activity change, negative = inhibition, usual class: inhibitors; 300,000 compounds, 1.8% hits; calls by dose curve; tested in HEK293 cells; further: potency means the concentration at half of the fitted maximal effect; on the % scale 0 is the no-effect control and ±100 the full control effect
LASV entry inh = inhibitors of Lassa virus binding or cell entry. Lassa virus pseudotype entry inhibition, cell reporter. Potency, µM (doses to about 37.9 µM), inactives show top-dose activity change, negative = inhibition, usual class: inhibitors. 300,000 compounds, 1.2% hits; calls by dose curve; tested in HEK293 cells; further: potency means the concentration at half of the fitted maximal effect; on the % scale 0 is the no-effect control and ±100 the full control effect; nearly all actives have a fitted effect of over 50% in size
HCMV inh = blocks human cytomegalovirus replication. HFF cells, HCMV-luciferase reporter, 72 h; active compounds read low. activity change, negative = inhibition, % at 57.5 µM. 410,000 compounds, 4.5% hits; in the data active means activity change below about -60%; inconclusive means no clear call, values can overlap the other calls; inactive means above about -39%; further: on the % scale 0 is the no-effect control and ±100 the full control effect
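Luciferase read-out from HCMV-luciferase-infected HFFs (MOI 1 PFU/cell) 72 h post infection at 37C; compounds added after 16 h cell attachment; activity normalized between buffer-only basal and Salinomycin (10uM) inhibitor controls.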
FMDV antiviral = foot and mouth disease virus antiviral activity; Potency, µM (highest dose often 57.9 µM), inactives show top-dose activity change, negative = inhibition, hits mostly inhibitors; FMDV antiviral cell-based qHTS; AID 1159524; 410,000 compounds, 1.2% hits; calls by dose curve; tested in HEK293T cells; further: read-out not given here; potency means the concentration at half of the fitted maximal effect; on the % scale 0 is the no-effect control and ±100 the full control effect; nearly all actives have a fitted effect of over 45% in size
SARS PLpro yeast = blocks SARS-CoV papain-like protease in a yeast assay. S. cerevisiae expressing SARS-CoV PLpro, growth rescue. Potency, µM (titrated, usually from 32.9 µM), for inactives: top-dose activity, positive = growth rescue, actives largely listed as activators. 330,000 compounds, 0.19% hits. AID 485353; calls by dose curve; further: potency means the concentration at half of the fitted maximal effect; 0% is about no effect; nearly all actives have a fitted effect of over 55% in size
The depositor's hits bear a star; ? = inconclusive; nt = not tested or not shown; [ ] = another dose, or the depositor's remark.

SMILES	HCV inhibitor	MARV entry inh	LASV entry inh	HCMV inh	FMDV antiviral	SARS PLpro yeast
COc1cc(OC)cc(C(=O)/C=C2\Sc3ccccc3N2C)c1	6%	2%[46.1 µM]	15%[46.1 µM]	-40	18%	-1%
CCOC(=O)C1CCN(C(=O)CSc2n[nH]c(-c3ccccc3)n2)CC1	nt	nt	0%[46.1 µM]	17	-2%	nt
CC(C)CC(=O)NCC(c1ccc2c(c1)OCO2)N1CCN(c2ccccc2)CC1 (centres undefined)	nt	nt	9%[46.1 µM]	19	-16%	nt
C(=NN1CCCCCC1)c1cccc2ccccc12	12%	17%	17%	-20	44%	nt
Cc1ccc2nc3sc(C(=O)N4CCCc5ccccc54)c(N)c3cc2c1	?	?	?	-90*	12%	-2%
CCC(C)c1ccccc1N1CC(C(=O)NCCc2ccc(OC)c(OC)c2)CC1=O (centres undefined)	-24%	?	-11%	-7	-15%	1%
O=C(CSc1cccc[n+]1[O-])Nc1cc(Cl)ccc1[N+](=O)[O-]	-25%	30%	21%	-11	-19%	5%
Cc1ccc(C)c(N2CCN(C(c3ccc(F)cc3)c3nnc(-c4ccccc4)o3)CC2)c1 (centres undefined)	nt	?	?	-22	-17%	nt
COC(=O)C(NC(=O)CCc1c(C)nc2c(-c3ccccc3)c(C)nn2c1C)C(C)C (centres undefined)	nt	3%[46.1 µM]	21%[46.1 µM]	0	-19%	nt
CC(C)=CC(=O)Nc1ccccc1C(N)=O	11%	6%	16%	-74*	13%	1%
C/C(=N/N=C/c1ccc(N(C)C)cc1)c1ccccc1	-5%	?	?	-32	10µM*	-5%
COc1ccc(C(C)(O)c2nc(-c3ccccc3)cs2)cc1 (centres undefined)	nt	nt	nt	-78*	-17%	nt
C#C[C@]1(O)CC[C@H]2[C@@H]3CCc4cc(OC5CCCC5)ccc4[C@H]3CC[C@@]21C	0.63µM*	nt	nt	116	-8%	-3%
OCCNc1ncnc2c1c(-c1ccccc1)c(-c1ccccc1)n2Cc1ccco1	?	?	?	-63*	-4%	-6%
Cc1cc(-n2c(C)c3c(C)nnc(C)c3c2C)ccc1N	-76%	17%[14.2 µM]	7%	-62*	-18%	-1%
O=C(CSc1ccc2ccccc2c1)N1CCN(c2ccc(O)cc2)CC1	-22%	nt	nt	-78*	7%	-3%
Nc1nnnn1/N=C/C=C/c1ccccc1	7%	3%	27%	4	33%	3%
C[C@H]1COC(=O)[C@@H](Cc2ccc(F)cc2)C/C=C\C[C@@H](CC(=O)NCCO)C(=O)N1	3.5µM*	nt	nt	-5	-19%	-9%
CC(=O)c1ccc(N2CCN(c3ccccc3O)CC2)c([N+](=O)[O-])c1	-23%	?	11%	-6	?	-7%
N=c1c(C(=O)NCc2ccco2)cc2c(=O)n3ccccc3nc2n1Cc1ccc(Cl)cc1	5µM*	?	-14%	19	-3%	4%
CC(C)C[C@H](N)C(=O)N[C@H](C(=O)N[C@H](C(=O)N[C@@H](Cc1ccc(O)cc1)C(=O)N1CCC[C@H]1C(=O)N[C@@H](Cc1c[nH]c2ccccc12)C(=O)N[C@H](C(=O)N[C@@H](CCC(N)=O)C(=O)N[C@@H](CCCN=C(N)N)C(=O)O)[C@@H](C)O)C(C)C)C(C)C	nt	nt	nt	nt	-12%[6.7 µM]	nt
COc1ccc(C(=O)NNC(=O)CSc2nnnn2-c2cc(OC)cc(OC)c2)cc1	11µM*	15%	12%	8	-1%	2%
CCCCN(C)C(=O)c1oc2ccc(S(=O)(=O)N3CCCCCC3)cc2c1C	nt	5%	14%[14.3 µM]	?	35µM*	-14%
Cc1ccc(C(=O)OCC(=O)NCc2ccccc2)cc1S(=O)(=O)N1CCCCC1	-5%	nt	nt	-20	-13%	1%
O=C(N/N=C\c1ccc(Cl)s1)C1COc2ccccc2O1 (centres undefined)	-28%	nt	nt	-31	0%	-9%
Cc1ccc(CN2CCC(c3cc(-c4ccc(Cl)cc4)n[nH]3)CC2)cc1	13µM*	?	?	-99*	?	0%
O=C(c1ccc(Cl)s1)N1CCN(c2nc3ccccc3s2)CC1	8%	4%	nt	-28	?	-16%
CCCC1CCCCN1 (centres undefined)	nt	nt	nt	3	nt	nt
O=C(Cc1csc(Nc2nc(=S)[nH]c3ccccc23)n1)NCCCN1CCN(c2ccccc2F)CC1	4µM*	?	nt	-98*	-27%	8%
COc1ccc(S(=O)(=O)N(C)c2ccc(C(=O)NCCC(C)C)cc2)cc1	-11%	-4%	8.2µM*	39	-16%	-7%
